Results published in PubChem BioAssay.
Values joined by “and” are separate entries in the source; they are usually repeats but may differ in a detail not shown here. Equal values may be shown once. Active and inactive are the calls of the source. Rule as the data show it: active = inhibition above about 80%; inactive = the rest.

assay: UWB1.289_BRCA1 ovarian cancer growth, cell-based, BGB or cisplatin combinations (AID 1671459); details: UWB1.289 BRCA1 ovarian carcinoma, drug combinations, at 0.5 µM, stronger effect = higher value

| SMILES | inhibition |
| --- | --- |
| COc1cc([C@@H]2c3cc4c(cc3[C@@H](O[C@@H]3O[C@@H]5CO[C@@H](c6cccs6)O[C@H]5[C@H](O)[C@H]3O)[C@H]3COC(=O)[C@H]23)OCO4)cc(OC)c1O | 16.2% (inactive) and 36.5% (inactive) |
| COc1cc(NS(C)(=O)=O)ccc1Nc1c2ccccc2nc2ccccc12 | 31% (inactive) and 27.1% (inactive) |
| N=c1ccn2c(n1)O[C@H]1[C@H](O)[C@@H](CO)O[C@H]12 | 7.05% (inactive) |

same assay, conditions: UWB1.289 BRCA1 ovarian carcinoma, drug combinations, cisplatin combination, concentration series, at 5 µM, stronger effect = higher value

| SMILES | inhibition |
| --- | --- |
| COc1cc([C@@H]2c3cc4c(cc3[C@@H](O[C@@H]3O[C@@H]5CO[C@@H](c6cccs6)O[C@H]5[C@H](O)[C@H]3O)[C@H]3COC(=O)[C@H]23)OCO4)cc(OC)c1O | 117% and 124% |
| COc1cc(NS(C)(=O)=O)ccc1Nc1c2ccccc2nc2ccccc12 | 109% and 107% |
| N=c1ccn2c(n1)O[C@H]1[C@H](O)[C@@H](CO)O[C@H]12 | 41.2% |

assay: drug combination toxicity in non-malignant astrocytes – cell-based, BGB or cisplatin IC20 combos, cytotoxicity control for chromothriptic childhood tumor combination screen (AID 1671460); details: Human astrocytes, viability inhibition, drug combinations; at 0.5 µM; stronger effect = higher value;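 also: cells exposed to compounds for 96 hours before viability readout; 0% = vehicle and 100% = killing control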

| SMILES | inhibition |
| --- | --- |
| COc1cc([C@@H]2c3cc4c(cc3[C@@H](O[C@@H]3O[C@@H]5CO[C@@H](c6cccs6)O[C@H]5[C@H](O)[C@H]3O)[C@H]3COC(=O)[C@H]23)OCO4)cc(OC)c1O | 47.8% (inactive) and 52.6% (inactive) |
| COc1cc(NS(C)(=O)=O)ccc1Nc1c2ccccc2nc2ccccc12 | 47.7% (inactive) and 54% (inactive) |
| N=c1ccn2c(n1)O[C@H]1[C@H](O)[C@@H](CO)O[C@H]12 | 27.9% (inactive) |

same assay, conditions: Human astrocytes, viability inhibition, drug combinations; measured here: combo with BGB IC20; at 0.5 µM; stronger effect = higher value

| SMILES | inhibition |
| --- | --- |
| COc1cc([C@@H]2c3cc4c(cc3[C@@H](O[C@@H]3O[C@@H]5CO[C@@H](c6cccs6)O[C@H]5[C@H](O)[C@H]3O)[C@H]3COC(=O)[C@H]23)OCO4)cc(OC)c1O | 42.5% and 54.3% |
| COc1cc(NS(C)(=O)=O)ccc1Nc1c2ccccc2nc2ccccc12 | 46.6% and 56.1% |
| N=c1ccn2c(n1)O[C@H]1[C@H](O)[C@@H](CO)O[C@H]12 | 22.9% |

same assay, conditions: Human astrocytes, viability inhibition, drug combinations; measured here: combo with cisplatin IC20; at 0.5 µM; stronger effect = higher value

| SMILES | inhibition |
| --- | --- |
| COc1cc([C@@H]2c3cc4c(cc3[C@@H](O[C@@H]3O[C@@H]5CO[C@@H](c6cccs6)O[C@H]5[C@H](O)[C@H]3O)[C@H]3COC(=O)[C@H]23)OCO4)cc(OC)c1O | 28% and 33.1% |
| COc1cc(NS(C)(=O)=O)ccc1Nc1c2ccccc2nc2ccccc12 | 26.6% and 33.1% |
| N=c1ccn2c(n1)O[C@H]1[C@H](O)[C@@H](CO)O[C@H]12 | 18.2% |

assay: BT084 cell growth, single and combined drugs, ICGC_MB145, cisplatin and BGB IC40 combos (AID 1671461); details: BT084 medulloblastoma cells, drug combinations, at 0.5 µM, stronger effect = higher value;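 also: cells exposed to drugs for 96 hours; 0% = vehicle DMSO and 100% = high DMSO full killing control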

| SMILES | inhibition |
| --- | --- |
| COc1cc([C@@H]2c3cc4c(cc3[C@@H](O[C@@H]3O[C@@H]5CO[C@@H](c6cccs6)O[C@H]5[C@H](O)[C@H]3O)[C@H]3COC(=O)[C@H]23)OCO4)cc(OC)c1O | -19.6% (inactive) and -7.59% (inactive) |
| COc1cc(NS(C)(=O)=O)ccc1Nc1c2ccccc2nc2ccccc12 | -11.3% (inactive) and -37.4% (inactive) |
| N=c1ccn2c(n1)O[C@H]1[C@H](O)[C@@H](CO)O[C@H]12 | -29.7% (inactive) |

same assay, conditions: BT084 medulloblastoma cells, drug combinations, cisplatin combination, at 0.5 µM, stronger effect = higher value

| SMILES | inhibition |
| --- | --- |
| COc1cc([C@@H]2c3cc4c(cc3[C@@H](O[C@@H]3O[C@@H]5CO[C@@H](c6cccs6)O[C@H]5[C@H](O)[C@H]3O)[C@H]3COC(=O)[C@H]23)OCO4)cc(OC)c1O | 12.3% and 2.14% |
| COc1cc(NS(C)(=O)=O)ccc1Nc1c2ccccc2nc2ccccc12 | -2.36% and -21.2% |
| N=c1ccn2c(n1)O[C@H]1[C@H](O)[C@@H](CO)O[C@H]12 | 2.2% |

same assay, conditions: BT084 medulloblastoma cells, drug combinations, cisplatin combination, at 5 µM, stronger effect = higher value

| SMILES | inhibition |
| --- | --- |
| COc1cc([C@@H]2c3cc4c(cc3[C@@H](O[C@@H]3O[C@@H]5CO[C@@H](c6cccs6)O[C@H]5[C@H](O)[C@H]3O)[C@H]3COC(=O)[C@H]23)OCO4)cc(OC)c1O | 27.6% and 23.9% |
| COc1cc(NS(C)(=O)=O)ccc1Nc1c2ccccc2nc2ccccc12 | 23.7% and 15.2% |
| N=c1ccn2c(n1)O[C@H]1[C@H](O)[C@@H](CO)O[C@H]12 | 58.5% |

same assay, conditions: BT084 medulloblastoma cells, drug combinations, measured here: BGB IC40 combination 0.05 uM, at 0.05 µM, stronger effect = higher value

| SMILES | inhibition |
| --- | --- |
| COc1cc([C@@H]2c3cc4c(cc3[C@@H](O[C@@H]3O[C@@H]5CO[C@@H](c6cccs6)O[C@H]5[C@H](O)[C@H]3O)[C@H]3COC(=O)[C@H]23)OCO4)cc(OC)c1O | -12.5% and 39.7% |
| COc1cc(NS(C)(=O)=O)ccc1Nc1c2ccccc2nc2ccccc12 | 53.7% and -12.4% |
| N=c1ccn2c(n1)O[C@H]1[C@H](O)[C@@H](CO)O[C@H]12 | -14% |

same assay, conditions: BT084 medulloblastoma cells, drug combinations, single agent, at 5 µM, stronger effect = higher value

| SMILES | inhibition |
| --- | --- |
| COc1cc([C@@H]2c3cc4c(cc3[C@@H](O[C@@H]3O[C@@H]5CO[C@@H](c6cccs6)O[C@H]5[C@H](O)[C@H]3O)[C@H]3COC(=O)[C@H]23)OCO4)cc(OC)c1O | 19.5% and 27.4% |
| COc1cc(NS(C)(=O)=O)ccc1Nc1c2ccccc2nc2ccccc12 | 7.96% and 23.3% |
| N=c1ccn2c(n1)O[C@H]1[C@H](O)[C@@H](CO)O[C@H]12 | -28.9% |

assay: RCMB18 cell growth, single agent and combined, cisplatin and BGB IC40 combos (AID 1671462); details: RCMB18 medulloblastoma cells, at 0.5 µM, stronger effect = higher value;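 also: cells exposed to compound for four days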

| SMILES | inhibition |
| --- | --- |
| COc1cc([C@@H]2c3cc4c(cc3[C@@H](O[C@@H]3O[C@@H]5CO[C@@H](c6cccs6)O[C@H]5[C@H](O)[C@H]3O)[C@H]3COC(=O)[C@H]23)OCO4)cc(OC)c1O | -23.3% (inactive) and -2.62% (inactive) |
| COc1cc(NS(C)(=O)=O)ccc1Nc1c2ccccc2nc2ccccc12 | -1.22% (inactive) and -23% (inactive) |
| N=c1ccn2c(n1)O[C@H]1[C@H](O)[C@@H](CO)O[C@H]12 | -18% (inactive) |
